Structures are written as SMILES. Values joined by “and” are separate entries in the source; they are usually repeats but may differ in a detail not shown here. Equal entries are not always repeated. Some structures have more than one record in an assay (separate samples or runs), and their calls can disagree. Active and inactive are the calls of the source. How the source made its calls: active means hit-call score of the fitted dose curve at least 0.9, where 1 is the maximum; inactive means score below 0.9.

The test in a line: CCTE_Shafer_MEA_dev_network_spike_number: CCTE's Neural Network Formation Assay for Number of Network Spikes, Shafer Lab (AID 2284048).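 Further: synchronized bursts across electrodes counted on days 5 7 9 12 and integrated as AUC.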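 On AC50: fit as a loss of signal meaning fewer network spikes than DMSO.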 As for the experimental part: CCTE_Shafer_MEA_dev assay is conducted using Axion Biosystems 48 well microelectrode array (MEA) plates and Maestro recording system. Each well of the MEA plate contains a grid of 16 microelectrodes embedded in the culture surface. Electrically active cells, such as neurons, can be cultured over the electrodes, and electrical activity in these cells can be recorded extracellularly. The spontaneous firing of neurons is captured from each electrode on a microsecond timescale providing both temporally and spatially precise data. […] The CCTE_Shafer_MEA_dev assay uses primary cultures of rat cortical neurons. Recordings are made on days post-plating 5, 7, 9 and 12. As these cultures mature over time, neural networks develop functional activity and form cohesive networks in which electrical activity can be highly coordinated. CCTE_Shafer_MEA_dev_network_spike_number is 1 of 19 assay components of the CCTE_Shafer_MEA_dev assay. It measures the number of network spikes (temporally-clustered groups of action potential firing across multiple electrodes) during a recording in a microelectrode array (MEA) using Axion Biosystems Maestro 768 channel amplifier with the AxIS adaptive spike detector. To collapse across multiple recordings made on days post-plating 5, 7, 9 and 12, the trapezoidal area-under-the-curve of the component is calculated.Data from the assay component CCTE_Shafer_MEA_dev_network_spike_number was analyzed into 1 assay endpoint. This assay endpoint, CCTE_Shafer_MEA_dev_network_spike_number, was analyzed in the negative analysis fitting direction relative to DMSO as the negative control and baseline of activity. Using a type of functional reporter, gain or loss-of-signal activity can be used to understand electrical activity.
On the day prior to culture, each well was coated thoroughly with 150 uL of 0.05% polyethyleneimine (PEI, Sigma Cat P3143) in 50 mM HEPES (Sigma Cat H7523) at a pH of 8. The plate was incubated at 37C for one hour. PEI was rinsed out with 500 uL of sterile water three times. Plates were stored at 4C until the day of culture. This culture was plated at a seeding density of 1.5 x 10^5 cells/well on a 48-well MEA plate, prepared as described above. Cells were administered via a 25 uL media/laminin ([…]; Sigma Cat L2020-1MG) drop directly onto the microelectrode array, as adding the cells with the laminin results in better attachment than pre-coating with laminin. After 2 hours, an additional 475 uL of cortical media was added and the cells returned to the incubator. Exposure starts at day 0 of plating and is continued over twelve days of network development until the experiment is terminated. Cells are fed with fresh medium on DIV 5 and 9, following the recordings on those days. The entire volume of media in the well is exchanged and any vehicle or compound treatment is renewed. Complete details are found in OP-NHEERL/ISTD/SBB/TJS/2015-03-r0 (available on request, email shafer.tim@epa.gov). Measurement of the electrical activity is non-invasive, and recordings can be made from the same plate over multiple different days of the culture. In cortical neurons, this allows for the measurement of extracellular action potentials over the period during which networks form in the MEA plate.
Usually AC50 stands for the midpoint of the concentration-response curve, whichever way the signal moves. For `CC(=O)[O][Hg][c]1ccccc1`, the half-maximal activity concentration (AC50) was 9.11 nM (active).
For the compound `CCC(=O)C(CC(C)N(C)C)(c1ccccc1)c1ccccc1` (configuration not stated), the compound was called inactive.
For `CCOP(=S)(OCC)Oc1nc(Cl)c(Cl)cc1Cl`, the compound was called inactive; the AC50 was 23 µM (active) and 3.97 µM (active).
Turning to `C=C(C)C(=O)[O][Sn]([CH2]CCC)([CH2]CCC)[CH2]CCC`, the AC50 was 21.8 nM (active).
For the compound `CC(C)(C)c1cc(O)ccc1O`, the compound was called inactive.
Take `O=C(O)C(F)(F)C(F)(F)C(F)(F)C(F)(F)C(F)(F)C(F)(F)F`: the result was inactive.
Same read-out and setting: with `O=C(O)C(F)(F)C(F)(F)C(F)(F)C(F)(F)C(F)(F)C(F)(F)C(F)(F)C(F)(F)C(F)(F)C(F)(F)F` the entry was “inactive”.
Take `O=C1C2(Cl)C3(Cl)C4(Cl)C(Cl)(Cl)C5(Cl)C3(Cl)C1(Cl)C5(Cl)C24Cl` (configuration not stated): the AC50 is 3180 nM (active).
Consider `COP(=O)(OC)O/C(=C\Cl)c1cc(Cl)c(Cl)cc1Cl`, for which the outcome was inactive.
In the case of `ClC1(Cl)C2(Cl)C3(Cl)C4(Cl)C(Cl)(Cl)C5(Cl)C3(Cl)C1(Cl)C5(Cl)C24Cl` (configuration not stated), the half-maximal activity concentration (AC50) is 888 nM (active).
Still for that read-out and setting: under `Cn1sc(Cl)cc1=O` stands 4450 nM (active).

For the origin of these results see PubChem BioAssay (EPA / NIEHS).
